Drawing on the antibiotic and cytotoxicity screens of Wong et al. (2023), this text covers cytotoxicity call for 22 molecules.

The structures appear in SMILES notation. In all, about 39,000 compounds went through this assay and about 3,300 (8.5%) were called active. This is one part of a sample in which actives are shown more often than they occur.

The test system of this assay is HepG2. Description: cytotoxicity call (relative viability < 0.9). The note with it: 10 µM.
Regarding `OCc1ccccc1O`, the cytotoxicity call is “inactive”. Take `C[C@H]1CN([C@@H](C)CO)C(=O)c2cccc(NC(=O)Nc3cccc4ccccc34)c2O[C@H]1CN(C)C(=O)NC1CCCCC1`: the cytotoxicity call was “inactive”. Under `Nc1nnc(-c2ccc([N+](=O)[O-])o2)o1` stands “inactive”; under `C[C@@H]1CCCCO[C@@H](CN(C)Cc2ccccc2)[C@H](C)CN([C@@H](C)CO)C(=O)c2cc(NC(=O)NC3CCCCC3)ccc2O1`, “inactive”. Under `N#CC(=Cc1ccc(O)c(O)c1)C(N)=O` stands “inactive”; under `COc1ccc(CN(C)C[C@@H]2OCCCC[C@H](C)Oc3ccc(NC(=O)Nc4ccc(OC)cc4)cc3C(=O)N([C@H](C)CO)C[C@H]2C)cc1`, “inactive”. Next, `C[C@H]1CN([C@@H](C)CO)C(=O)c2cc(NC(=O)CCC(F)(F)F)ccc2O[C@@H]1CN(C)Cc1ccc(C(=O)Nc2ccccc2N)cc1`: “inactive”; `C[C@H](CO)N1C[C@H](C)[C@@H](CN(C)C(=O)NC2CCCCC2)OCCCC[C@H](C)Oc2ccc(NS(=O)(=O)c3ccccc3)cc2C1=O`: “inactive”.

As to `C[C@H](CO)N1C[C@H](C)[C@H](CN(C)Cc2ccc(Oc3ccccc3)cc2)Oc2ccc(NC(=O)Nc3ccccc3)cc2C1=O`, the cytotoxicity call is “inactive”. Under `COc1ccc(S(=O)(=O)N(C)C[C@H]2Oc3c(NC(=O)c4cnccn4)cccc3C(=O)N([C@H](C)CO)C[C@H]2C)cc1` stands “inactive”; under `COc1ccc2nc3cc(Cl)ccc3c(Nc3cc(CN4CCCC4)c(O)c(CN4CCCC4)c3)c2n1.O=P(O)(O)O.O=P(O)(O)O.O=P(O)(O)O.O=P(O)(O)O`, “active”; under `C[C@@H]1CN([C@@H](C)CO)C(=O)c2cc(NC(=O)CCC(F)(F)F)ccc2O[C@@H](C)CCCCO[C@H]1CN(C)C(=O)Nc1ccc(C(F)(F)F)cc1`, “inactive”. Next, `C[C@@H]1CN([C@@H](C)CO)C(=O)c2cc(NC(=O)Nc3ccc4c(c3)OCO4)ccc2O[C@@H]1CN(C)Cc1ccc(Oc2ccccc2)cc1`: “active”; `COc1ccc(NC(=O)Nc2ccc3c(c2)C(=O)N([C@H](C)CO)C[C@H](C)[C@@H](CN(C)C(=O)Nc2ccc(C(F)(F)F)cc2)OCCCC[C@H](C)O3)cc1`: “inactive”. Next, `O=C(C[C@H]1C=C[C@H](NC(=O)CN2CCOCC2)[C@@H](CO)O1)NCc1cccc(F)c1`: “inactive”. Consider `COc1ccc(S(=O)(=O)Nc2ccc3c(c2)CC(=O)N([C@H](C)CO)C[C@@H](C)[C@H](CN(C)S(=O)(=O)c2ccc(C)cc2)O3)cc1`, for which the cytotoxicity call is “inactive”. Next, `Cc1ccc(S(=O)(=O)N(C)C[C@@H]2Oc3c(NC(=O)Nc4ccc(C(F)(F)F)cc4)cccc3C(=O)N([C@H](C)CO)C[C@H]2C)cc1`: “inactive”. In the case of `COc1ccc([Si](C)(C)[C@@H]2[C@@H](CCn3cc(CCO)nn3)O[C@]3(C(=O)N(Cc4cccc(N5C(=O)c6cccc7cccc5c67)c4)c4ccccc43)[C@H]2C)cc1`, the cytotoxicity call was “active”. Consider `CO[C@H]1C[C@@H]2CC[C@@H](C)[C@@](O)(O2)C(=O)C(=O)N2CCCC[C@H]2C(=O)O[C@H]([C@H](C)C[C@@H]2CC[C@@H](OCCO)[C@H](OC)C2)CC(=O)[C@H](C)/C=C(\C)[C@@H](O)[C@@H](OC)C(=O)[C@H](C)C[C@H](C)/C=C/C=C/C=C/1C`, for which the cytotoxicity call was “inactive”. Next, `C[C@@H](O)C#Cc1ccc2c(c1)O[C@@H](CN(C)C(=O)c1ccncc1)[C@@H](C)CN([C@@H](C)CO)S2(=O)=O`: “inactive”; `COC1=C(OC)C(=O)C(CC=C(C)CCC=C(C)CCC=C(C)CCC=C(C)CCC=C(C)CCC=C(C)CCC=C(C)CCC=C(C)CCC=C(C)CCC=C(C)C)=C(C)C1=O`: “inactive”. Under `COc1ccc(C#Cc2ccc([C@H]3[C@H](CO)N4CCCCN(S(=O)(=O)c5cn(C)cn5)C[C@@H]34)cc2)cc1` stands “inactive”.
